According to PubChem BioAssay AID2462 (Broad Institute, 2010):
Screen size: about 330,000 compounds; about 220 (0.067%) were called active.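 The calls were made as follows: active = over half of replicate activation scores above 10%, or exactly half above 10 with the replicate mean above 10; inconclusive = replicate mean below 10 yet half the replicates above 10; inactive = over half of replicates below 10.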 What follows is part of a selection rich in actives, with near analogues and random picks from the rest.

Test: inducers of caspase signal in A1-primed MEFs – cell-based, luminescence, HTS, A1 inhibitor project, primary screen (AID 2462)
Conditions: MEF A1-2A-BIM cells, Caspase-Glo 3/7 luminescence, 3 h; stronger effect = higher value; percent of clofoctol response, vehicle zero; concentration not given here
With `COC(=O)Cn1cc(/C=C/[N+](=O)[O-])c2ccccc21` the caspase activation was 1.03% (inactive).
With `CCOc1ccc(Br)cc1S(=O)(=O)Nc1ccc(S(=O)(=O)Nc2cc(C)on2)cc1` the caspase activation was 1.21% (inactive).
In the case of `Cc1cc(C)nc(NNC2=CC(=O)CC(C)(C)C2)n1`, the caspase activation is reported as -0.196% (inactive).
With `O=C(NCc1ccccc1)C1CCCN(c2nc3ccsc3c(=O)s2)C1` (stereo not given) the caspase activation was -0.382% (inactive).
For `O=S(=O)(c1ccccc1)N(Cc1cccc(F)c1)c1ccccc1`, the caspase activation was 0.447% (inactive).
With `CC[C@H]1CN2CCc3cc(OC)c(OC)cc3[C@@H]2C[C@@H]1C[C@H]1NCCc2cc(OC)c(OC)cc21` the caspase activation was 7.26% (active).
In the case of `COc1ccc(CNC(=O)CN2CCC(n3nnc4cc(F)ccc43)CC2)cc1`, the caspase activation is reported as -0.421% (inactive).
With `CCOC(=O)/C(=C\c1ccc([N+](=O)[O-])cc1)C(=O)c1cc(C(C)=O)c(Nc2ccccc2)s1` the caspase activation was 46.4% (active).
In the case of `N#CCSc1nc(-c2ccccc2)nc2ccc(F)cc12`, the caspase activation is reported as 1.31% (inactive).
For `Cc1cc(-n2cnc(-c3cn(C)nc3C)n2)no1`, the caspase activation was 0.762% (inactive).
With `CCOc1ccccc1-n1c(SCC(=O)NCc2ccco2)nnc1-c1ccncc1` the caspase activation was -0.681% (inactive).
With `Nc1nc(Br)c2ccccc2c1-c1ccc(F)cc1` the caspase activation was -0.0976% (inactive).
In the case of `CC1CCc2[nH]c3ccc(C(=O)N(C)CC(=O)Nc4cccc(F)c4)cc3c2C1` (stereo not given), the caspase activation is reported as 0.268% (inactive).
With `CC(C)(C)N(Cc1ccccc1)C(=O)COC(=O)CCc1c[nH]c2ccccc12` the caspase activation was -1% (inactive).
With `CC1=C(C(N)=O)C(c2sccc2C)n2nnnc2N1` (stereo not given) the caspase activation was -0.851% (inactive).
For `CC(C)CNC(=S)NNC(=O)c1ccccc1OC(F)F`, the caspase activation was 1.35% (inactive).
With `Cc1ccccc1N1CCN(C2CCCN(C(=O)c3ocnc3C)C2)CC1` (stereo not given) the caspase activation was 0.888% (inactive).
With `CCOC(=O)c1sc(N)c(C#N)c1COC(=O)C1=COCCO1` the caspase activation was 0.458% (inactive).
For `CSc1cc(C)[nH]c(=O)n1`, the caspase activation was -0.248% (inactive).
With `Cc1ccc2oc(C(=O)N3CCN(C)C[C@@H]3C(C)C)c(C)c2c1` the caspase activation was -0.346% (inactive).
For `CC(=O)Nc1ccc(Sc2ccccc2C(=O)N2CCCC2)cn1`, the caspase activation was 0.126% (inactive).
For `CN(Cc1c(F)cccc1Cl)C(=O)CNC(=O)c1ccc2c(c1)OCO2`, the caspase activation was -0.444% (inactive).
With `CNc1[nH]ncc1[N+](=O)[O-]` the caspase activation was -0.643% (inactive).
For `Cc1cc(OCCN2CCCC2)cc(C(C)C)c1`, the caspase activation was 0.0914% (inactive).
With `O=C(NC(=S)Nc1ccc2oc(=O)ccc2c1)c1ccc(-c2cccc(Cl)c2Cl)o1` the caspase activation was 0.568% (inactive).
With `COC(=O)CNC(=O)c1ccc2c(c1)S(=O)(=O)c1ccccc1C2=O` the caspase activation was -0.413% (inactive).
In the case of `NC1=NC(=O)C(Cc2cccc(Cl)c2)S1` (stereo not given), the caspase activation is reported as -0.108% (inactive).
In the case of `CCOC(=O)c1c(NC(=O)CCCN2CCOCC2)sc2c1CC(C)(C)OC2`, the caspase activation is reported as -0.683% (inactive).
For `CC(C)C[C@H](NC(=O)N1CC(=O)Nc2ccccc21)C(=O)N[C@H](Cc1ccccc1)C(=O)O`, the caspase activation was 0.252% (inactive).
In the case of `O=C(O)c1cc2ccccc2c(=O)s1`, the caspase activation is reported as 1.64% (inactive).
For `COc1cc2c(cc1NC(=O)CN1CCN(S(=O)(=O)c3ccc(F)cc3)CC1)oc1ccccc12`, the caspase activation was -0.105% (inactive).
In the case of `Cc1c2cn[nH]c(=O)c2c(C)n1Cc1ccc(F)cc1`, the caspase activation is reported as -0.558% (inactive).
With `CCOc1ccc(NC(=O)CC2C(=O)N(c3ccccc3)C(=O)N2CCOC)cc1` (stereo not given) the caspase activation was 0.358% (inactive).
In the case of `COc1cccc(NC(=O)CN(C)C(C)C(=O)Nc2ccc(C#N)cc2)c1` (stereo not given), the caspase activation is reported as 0.554% (inactive).
With `COc1cccc(NC(=O)CN(C)C(=O)/C=C/c2cc(OC)ccc2OC)c1` the caspase activation was -0.126% (inactive).
In the case of `O=C(CSc1nc(Nc2ccccc2)nc(N2CCOCC2)n1)Nc1cc(Cl)ccc1O`, the caspase activation is reported as 0.376% (inactive).
For `COCCCNC(=O)C1CCN(c2ccc(N3CCOCC3)nn2)CC1`, the caspase activation was 0.283% (inactive).
In the case of `O=C1CCC(C(=O)N2CCCCO2)CN1Cc1cccc(C(F)(F)F)c1` (stereo not given), the caspase activation is reported as 0.28% (inactive).
For `CCOC(=O)C1=C(CN2CCc3ccccc32)NC(=O)NC1c1cc(C)ccc1C` (stereo not given), the caspase activation was -0.324% (inactive).
For `O=S(=O)(Nc1ccc(-c2ccc(N3CCOCC3)nn2)cc1)c1cc(Cl)ccc1Cl`, the caspase activation was 0.476% (inactive).
For `CC(=O)c1ccccc1NC(=O)C1CC(=O)N(c2ccc3c(c2)OCCO3)C1` (stereo not given), the caspase activation was 0.41% (inactive).
For `CCOC(=O)c1cnc(-n2nc(C)cc2C)nc1NNc1cc(C)nc(-c2ccccc2)n1`, the caspase activation was -0.244% (inactive).
With `COc1ccc(N2C(=O)/C(=C\c3ccco3)N=C2SCC(N)=O)cc1Cl` the caspase activation was -0.66% (inactive).
In the case of `COc1cc(/C=C/C(=O)OCC(=O)c2ccccc2)cc(OC)c1OC`, the caspase activation is reported as 0.0945% (inactive).
In the case of `Cc1cc(NC(=O)CSc2nc3ccccc3n2CC(C)C)no1`, the caspase activation is reported as 0.633% (inactive).
For `CCCCC(O)(CCCC)C(=O)NN(C(=O)CCl)c1ccccc1`, the caspase activation was 0.273% (inactive).
In the case of `Cc1c(C(=O)NNC(=O)c2ccncc2)oc2ccccc12`, the caspase activation is reported as -1.06% (inactive).
For `CCCCCn1c(=O)c(C(=O)OCC)c(Cl)c2ccccc21`, the caspase activation was 0.0442% (inactive).
For `O=c1c(-c2ccccc2Cl)c[nH]n1-c1ccccc1`, the caspase activation was -1.88% (inactive).
With `COc1ccc(C2C(C#N)=C(N)Oc3cc(N)ccc32)cc1OC` (stereo not given) the caspase activation was 0.292% (inactive).
With `COc1ccc(C(=O)NCc2ccc(Cl)cc2)cc1S(=O)(=O)N1CCCC1` the caspase activation was -0.377% (inactive).
In the case of `COc1ccc(-c2cnc(SCCNC(=O)c3ccc4c(c3)OCO4)[nH]2)cc1`, the caspase activation is reported as 1.35% (inactive).
For `CC(C)N(C(=O)CN1CCN(S(=O)(=O)c2ccc(Br)s2)CC1)C(C)C`, the caspase activation was 1.33% (inactive).
In the case of `COC(=O)C(=Nc1ccccc1)/C(C(=O)C(=O)N(C)c1ccccc1)=C(\O)c1ccc(Cl)cc1`, the caspase activation is reported as -1% (inactive).
In the case of `O=C1c2ccccc2NC(c2ccccn2)N1NS(=O)(=O)c1ccccc1` (stereo not given), the caspase activation is reported as 1.93% (inactive).
For `CN(C(=O)c1cccc(NC(=O)C2CCN(C(=O)OC(C)(C)C)CC2)c1)C1CCC1`, the caspase activation was 0.788% (inactive).
For `CCCS(=O)(=O)N1CCN=C1SCc1cccc(F)c1`, the caspase activation was -0.156% (inactive).
For `CN1CCN(CC(=O)C23CC4CC(CC(C4)C2)C3)CC1`, the caspase activation was -0.618% (inactive).
With `CCc1ccc(OCC2c3cc(OC)c(OC)cc3CCN2C(C)=O)cc1` (stereo not given) the caspase activation was 0.768% (inactive).
For `COc1ccc(OCC(=O)NN2Cc3ccccc3C2=N)cc1`, the caspase activation was 1.26% (inactive).
With `Cc1cccc(C(=O)NCc2nnc(SC(C)C(=O)Nc3nnc(C)s3)n2C)c1` (stereo not given) the caspase activation was 0.308% (inactive).
For `ON=C1/C(=N\O)CC2(C/C1=N/O)OCCO2`, the caspase activation was 0.622% (inactive).
With `Cn1c(CCCOc2ccc(Cl)cc2Cl)n[nH]c1=S` the caspase activation was -0.629% (inactive).
In the case of `CN(C(=O)CSc1nnc(N)s1)c1c(N)n(Cc2ccccc2)c(=O)[nH]c1=O`, the caspase activation is reported as 0.167% (inactive).
In the case of `Cc1ccc(/C=C/C(=O)OCC(=O)NCc2ccc(Cl)cc2)o1`, the caspase activation is reported as -0.527% (inactive).
For `Cc1ccc(S(=O)(=O)N2CCN(C(=O)CN3C(=O)NC(C)(c4ccc(Cl)cc4)C3=O)CC2)c(C)c1` (stereo not given), the caspase activation was -0.688% (inactive).
With `CCN(CC(=O)Nc1ccc(OC)cc1)C(=O)CSCc1ccc(C)cc1` the caspase activation was -0.709% (inactive).
With `CC(NC(=S)Nc1ccccc1)C1COc2ccccc2O1` (stereo not given) the caspase activation was -0.247% (inactive).
For `CC[N+](C)(CC)CCC[n+]1c(-c2ccccc2)c2cc(N)ccc2c2ccc(N)cc21`, the caspase activation was 2.85% (inactive).
With `COc1ccc2c(c1)CCNC2Cc1ccc(OC)c(O)c1` (stereo not given) the caspase activation was 2.35% (inactive).
With `C#CCOCCOCCOCCNc1nc(N2CCN(C(=O)C([C@@H](C)O)n3cc([C@@H](N)CCCCN)nn3)CC2)nc(N2CCN(C(=O)[C@H](CCCCN)n3cc(CN)nn3)CC2)n1` (stereo not given in full) the caspase activation was 0.837% (inactive).
In the case of `NC(=O)C1CCCN(CC(=O)N2CCN(c3ccccc3)CC2)C1` (stereo not given), the caspase activation is reported as -0.0385% (inactive).
With `O=C(Nc1ccc(Cl)c(Cl)c1)c1ccccc1NC(=O)C1CC=CCC1C(=O)O` (stereo not given) the caspase activation was -2.01% (inactive).
With `COc1cc(C2C(N3C(=O)c4ccccc4C3=O)C(=O)N2c2ccc(C)c(C)c2)cc(OC)c1OC` (stereo not given) the caspase activation was 0.266% (inactive).
For `O=C(NCCN1CCN(C(=O)c2cccc([N+](=O)[O-])c2)CC1)C(=O)NCc1ccc(Cl)cc1`, the caspase activation was -0.117% (inactive).
With `COCCn1c(N)c(NCc2ccccc2)c(=O)[nH]c1=O` the caspase activation was -0.132% (inactive).
For `COc1ccc(-c2n[nH]c3c2CN(C(=O)c2ccc(F)cc2)CC3)cc1`, the caspase activation was 1.44% (inactive).
In the case of `CC(C)(O)C#Cc1ncc(C(F)(F)F)cc1Cl`, the caspase activation is reported as 0.0403% (inactive).
For `COc1cccc(NC(=O)Cn2c3ccc(F)cc3c3nc4n(c(=O)c32)CCS4)c1`, the caspase activation was -1.98% (inactive).
With `Cc1cccc(N2CC(C(=O)Nc3ccccc3N3CCCC3)CC2=O)c1C` (stereo not given) the caspase activation was -0.198% (inactive).
With `CCOC(=O)CSc1ccccn1` the caspase activation was -0.651% (inactive).
In the case of `O=C1CCCc2nn(-c3ccccc3)nc21`, the caspase activation is reported as -0.0976% (inactive).
In the case of `CN(c1ccc2nc3ccccc3c(=O)n2n1)C1CCCCC1`, the caspase activation is reported as 0.636% (inactive).
For `C/C(=C/C(=O)N1CCN(C)CC1)C(=O)O`, the caspase activation was 0.653% (inactive).
For `CCCc1ccc(OCc2ccc(C(=O)N/N=C/c3cccc([N+](=O)[O-])c3)o2)c(OC)c1`, the caspase activation was 16.1% (active).
In the case of `Cc1ccc(CNC(=O)CCS(=O)(=O)c2ccc3c(c2)CC(C)N3C(=O)C2CC2)o1` (stereo not given), the caspase activation is reported as 3.53% (inactive).
In the case of `CSCC[C@H](NC(=O)NCCc1ccc(F)cc1)C(=O)O`, the caspase activation is reported as 0.319% (inactive).
In the case of `Cc1cccc(NS(=O)(=O)c2ccc(C)c(C(=O)NCC(c3ccccc3)N(C)C)c2)c1` (stereo not given), the caspase activation is reported as 1.2% (inactive).
For `CCCCc1ccc(NC(=S)N2CCCC(CO)C2)cc1` (stereo not given), the caspase activation was -0.669% (inactive).
For `CCCc1cc(C(=O)Nc2ccc(Cl)cn2)cs1`, the caspase activation was -8.84% (inactive).
